Assay results published in PMC7862700, “An all-to-all approach to the identification of sequence-specific readers for epigenetic DNA modifications on cytosine”.

Columns and labels:
Assay in all cases: DAPPL (digital affinity profiling via proximity ligation, sequencing); 10 mM Tris-HCl pH 7.5, 50 mM NaCl, 1 mM DTT, 4% glycerol, room temperature, 30 min; GST-TFs on glutathione beads, 16-mer random dsDNA library, 0.1% formaldehyde crosslink after washing; high values mean tight binding
[1] = target: T1, FLI1 (Homo sapiens, UniProt Q01543 1-452); settings: protein: recombinant; tags: N-terminal GST; dsDNA, one strand shown
T1 sequence: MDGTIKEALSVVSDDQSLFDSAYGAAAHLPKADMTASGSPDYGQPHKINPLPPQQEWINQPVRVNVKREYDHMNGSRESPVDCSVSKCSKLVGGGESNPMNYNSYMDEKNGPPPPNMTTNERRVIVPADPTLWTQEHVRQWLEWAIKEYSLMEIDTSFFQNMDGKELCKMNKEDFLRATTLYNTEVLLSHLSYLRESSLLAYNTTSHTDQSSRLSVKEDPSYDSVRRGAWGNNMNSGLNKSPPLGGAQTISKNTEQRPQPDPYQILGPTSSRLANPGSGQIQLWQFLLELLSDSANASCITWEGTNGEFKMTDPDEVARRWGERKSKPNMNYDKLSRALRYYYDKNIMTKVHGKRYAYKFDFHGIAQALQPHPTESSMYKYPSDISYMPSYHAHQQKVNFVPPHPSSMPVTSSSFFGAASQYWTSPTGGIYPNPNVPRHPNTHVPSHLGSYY
Method in brief: (§1)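 A tag-only sample was pooled with DNA-barcoded human transcription factors that had been expressed in yeast as GST fusions and captured on glutathione beads. The pools were incubated for 30 min at room temperature with 200 nmole of a random double-stranded 16-mer DNA library in Tris/NaCl/DTT/glycerol buffer, then washed, crosslinked with 0.1% formaldehyde, proximity-ligated (BsaI/T4 ligase, 1 h, 37 °C), PCR-amplified and sequenced on an Illumina NextSeq500. Binding signal is each hexamer's read frequency for a factor divided by its frequency for the tag-only sample.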

[2] = target: T2, ELK1 (Homo sapiens, UniProt P19419 1-428); settings: protein: recombinant; tags: N-terminal GST; dsDNA, one strand shown
T2 sequence: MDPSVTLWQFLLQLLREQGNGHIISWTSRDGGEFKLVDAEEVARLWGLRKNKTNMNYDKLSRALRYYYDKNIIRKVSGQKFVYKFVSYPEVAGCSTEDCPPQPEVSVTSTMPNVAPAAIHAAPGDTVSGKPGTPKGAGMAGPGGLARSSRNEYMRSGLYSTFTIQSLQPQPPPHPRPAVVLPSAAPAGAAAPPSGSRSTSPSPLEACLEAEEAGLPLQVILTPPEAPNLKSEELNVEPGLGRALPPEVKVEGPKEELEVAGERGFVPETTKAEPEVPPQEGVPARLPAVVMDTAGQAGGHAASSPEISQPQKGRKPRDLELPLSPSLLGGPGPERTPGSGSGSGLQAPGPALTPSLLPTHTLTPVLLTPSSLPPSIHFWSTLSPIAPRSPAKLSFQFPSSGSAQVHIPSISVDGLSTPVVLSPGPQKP
Method in brief: as §1

[3] = target: T3, GABPA (Homo sapiens, UniProt Q06546 1-454); settings: protein: recombinant; tags: N-terminal GST; dsDNA, one strand shown
T3 sequence: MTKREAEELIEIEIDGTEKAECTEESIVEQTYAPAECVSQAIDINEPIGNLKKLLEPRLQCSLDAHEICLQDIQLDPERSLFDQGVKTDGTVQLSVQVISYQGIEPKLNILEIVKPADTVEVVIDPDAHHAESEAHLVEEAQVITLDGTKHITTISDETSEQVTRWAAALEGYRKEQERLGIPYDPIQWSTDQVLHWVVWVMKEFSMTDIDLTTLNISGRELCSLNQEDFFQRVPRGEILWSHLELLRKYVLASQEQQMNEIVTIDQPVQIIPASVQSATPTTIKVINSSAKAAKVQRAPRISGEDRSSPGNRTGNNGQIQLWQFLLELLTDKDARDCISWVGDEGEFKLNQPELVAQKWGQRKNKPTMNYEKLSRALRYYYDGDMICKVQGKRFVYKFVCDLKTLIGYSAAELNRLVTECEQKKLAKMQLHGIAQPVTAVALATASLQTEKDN
Method in brief: as §1

[4] = target: T4, ERG (Homo sapiens, UniProt P11308 1-479); settings: protein: recombinant; tags: N-terminal GST; dsDNA, one strand shown
T4 sequence: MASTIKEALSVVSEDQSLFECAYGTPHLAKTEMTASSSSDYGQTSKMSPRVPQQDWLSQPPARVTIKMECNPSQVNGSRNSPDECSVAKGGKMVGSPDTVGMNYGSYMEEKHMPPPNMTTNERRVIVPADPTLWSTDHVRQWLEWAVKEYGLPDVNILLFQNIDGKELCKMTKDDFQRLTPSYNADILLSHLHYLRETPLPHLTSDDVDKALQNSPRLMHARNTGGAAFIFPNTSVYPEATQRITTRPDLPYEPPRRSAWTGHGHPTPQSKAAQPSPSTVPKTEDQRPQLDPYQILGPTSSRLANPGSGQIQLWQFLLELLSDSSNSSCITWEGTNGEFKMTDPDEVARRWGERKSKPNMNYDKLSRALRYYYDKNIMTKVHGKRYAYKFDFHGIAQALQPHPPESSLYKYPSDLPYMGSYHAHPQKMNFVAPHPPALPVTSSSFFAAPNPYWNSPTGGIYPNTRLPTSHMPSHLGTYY
Method in brief: as §1

[5] = target: ELF1 (Homo sapiens, UniProt P32519 1-619); settings: protein: recombinant; tags: N-terminal GST; dsDNA, one strand shown
Chain of ELF1 (P32519 whole entry): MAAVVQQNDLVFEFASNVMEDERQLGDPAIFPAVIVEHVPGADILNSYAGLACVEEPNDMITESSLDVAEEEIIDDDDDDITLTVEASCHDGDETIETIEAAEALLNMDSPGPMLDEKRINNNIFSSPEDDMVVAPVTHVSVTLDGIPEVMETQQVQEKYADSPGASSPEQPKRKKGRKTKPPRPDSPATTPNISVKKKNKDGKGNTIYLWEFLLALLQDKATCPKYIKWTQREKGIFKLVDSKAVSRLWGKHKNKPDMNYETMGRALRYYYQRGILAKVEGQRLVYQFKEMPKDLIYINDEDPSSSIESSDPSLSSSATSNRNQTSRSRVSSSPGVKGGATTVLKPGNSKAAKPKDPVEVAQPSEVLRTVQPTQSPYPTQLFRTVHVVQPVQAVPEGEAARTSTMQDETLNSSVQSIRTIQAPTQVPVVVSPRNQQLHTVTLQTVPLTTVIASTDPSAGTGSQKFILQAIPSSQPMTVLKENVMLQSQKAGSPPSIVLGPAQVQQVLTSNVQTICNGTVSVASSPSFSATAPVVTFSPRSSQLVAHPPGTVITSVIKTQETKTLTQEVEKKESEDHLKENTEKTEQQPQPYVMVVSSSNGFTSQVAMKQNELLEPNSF
Method in brief: as §1

[6] = target: T5, EHF (Homo sapiens, UniProt Q9NZC4 1-300); settings: protein: recombinant; tags: N-terminal GST; dsDNA, one strand shown
T5 sequence: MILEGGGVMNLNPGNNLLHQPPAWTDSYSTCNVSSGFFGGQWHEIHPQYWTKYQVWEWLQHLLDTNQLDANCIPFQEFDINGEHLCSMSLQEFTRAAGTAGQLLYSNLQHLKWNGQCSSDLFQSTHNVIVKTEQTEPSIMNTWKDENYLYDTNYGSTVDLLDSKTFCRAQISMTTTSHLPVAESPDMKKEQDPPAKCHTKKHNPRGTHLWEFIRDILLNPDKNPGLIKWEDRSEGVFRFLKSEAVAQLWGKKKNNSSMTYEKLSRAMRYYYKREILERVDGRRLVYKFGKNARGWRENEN
Method in brief: as §1

[7] = target: SPI1 (Homo sapiens, UniProt P17947 1-270); settings: protein: recombinant; tags: N-terminal GST; dsDNA, one strand shown
Method in brief: as §1

[8] = target: SPIB (Homo sapiens, UniProt Q01892 1-262); settings: protein: recombinant; tags: N-terminal GST; dsDNA, one strand shown
Chain of SPIB (Q01892 whole entry): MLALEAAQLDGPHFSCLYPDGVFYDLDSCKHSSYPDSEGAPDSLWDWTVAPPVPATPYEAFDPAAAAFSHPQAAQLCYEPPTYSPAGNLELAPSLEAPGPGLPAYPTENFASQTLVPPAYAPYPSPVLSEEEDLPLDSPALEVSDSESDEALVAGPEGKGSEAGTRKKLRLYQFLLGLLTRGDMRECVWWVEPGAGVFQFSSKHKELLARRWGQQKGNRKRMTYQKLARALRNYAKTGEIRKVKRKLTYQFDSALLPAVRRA
Method in brief: as §1

[9] = target: T6, ELK3 (Homo sapiens, UniProt P41970 1-407); settings: protein: recombinant; tags: N-terminal GST; dsDNA, one strand shown
T6 sequence: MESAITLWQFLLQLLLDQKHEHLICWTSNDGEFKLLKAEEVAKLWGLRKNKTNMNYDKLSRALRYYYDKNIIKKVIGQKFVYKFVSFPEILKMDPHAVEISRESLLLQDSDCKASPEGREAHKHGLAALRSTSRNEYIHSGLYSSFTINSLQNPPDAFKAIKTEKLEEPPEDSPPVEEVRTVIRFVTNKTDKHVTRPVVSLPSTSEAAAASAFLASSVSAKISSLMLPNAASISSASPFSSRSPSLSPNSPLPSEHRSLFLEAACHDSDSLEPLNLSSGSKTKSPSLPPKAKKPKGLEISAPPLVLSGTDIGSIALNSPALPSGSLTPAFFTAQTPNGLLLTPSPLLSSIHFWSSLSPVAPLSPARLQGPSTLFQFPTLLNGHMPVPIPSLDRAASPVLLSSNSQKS
Method in brief: as §1

[10] = target: T7, FEV (Homo sapiens, UniProt Q99581 1-238); settings: protein: recombinant; tags: N-terminal GST; dsDNA, one strand shown
T7 sequence: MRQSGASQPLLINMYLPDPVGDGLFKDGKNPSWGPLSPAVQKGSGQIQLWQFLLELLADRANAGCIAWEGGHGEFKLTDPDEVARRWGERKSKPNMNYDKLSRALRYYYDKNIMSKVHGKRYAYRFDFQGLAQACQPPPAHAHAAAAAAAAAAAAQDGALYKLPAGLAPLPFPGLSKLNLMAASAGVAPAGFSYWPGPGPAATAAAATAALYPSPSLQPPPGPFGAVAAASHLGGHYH
Method in brief: as §1

[11] = target: ETV5 (Homo sapiens, UniProt P41161 1-510); settings: protein: recombinant; tags: N-terminal GST; dsDNA, one strand shown
Chain of ETV5 (P41161 whole entry): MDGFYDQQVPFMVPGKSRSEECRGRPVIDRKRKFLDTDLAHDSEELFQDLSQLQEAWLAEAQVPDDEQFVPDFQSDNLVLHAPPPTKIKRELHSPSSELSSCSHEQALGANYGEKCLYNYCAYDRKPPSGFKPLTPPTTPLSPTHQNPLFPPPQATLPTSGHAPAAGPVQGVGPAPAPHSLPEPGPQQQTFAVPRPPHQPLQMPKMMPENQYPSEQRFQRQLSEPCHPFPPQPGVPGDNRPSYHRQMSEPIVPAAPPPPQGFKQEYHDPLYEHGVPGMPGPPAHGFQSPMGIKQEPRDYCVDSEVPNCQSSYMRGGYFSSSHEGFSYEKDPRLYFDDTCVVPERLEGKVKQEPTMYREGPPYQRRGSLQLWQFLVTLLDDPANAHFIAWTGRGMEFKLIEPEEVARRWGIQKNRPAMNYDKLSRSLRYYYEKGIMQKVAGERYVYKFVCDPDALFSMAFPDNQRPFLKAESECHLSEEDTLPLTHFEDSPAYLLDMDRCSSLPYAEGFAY
Method in brief: as §1

[12] = target: HSF1 (Homo sapiens, UniProt Q00613 1-529); settings: protein: recombinant; tags: N-terminal GST; chain copies: 3; dsDNA, one strand shown
Chain of HSF1 (Q00613 whole entry): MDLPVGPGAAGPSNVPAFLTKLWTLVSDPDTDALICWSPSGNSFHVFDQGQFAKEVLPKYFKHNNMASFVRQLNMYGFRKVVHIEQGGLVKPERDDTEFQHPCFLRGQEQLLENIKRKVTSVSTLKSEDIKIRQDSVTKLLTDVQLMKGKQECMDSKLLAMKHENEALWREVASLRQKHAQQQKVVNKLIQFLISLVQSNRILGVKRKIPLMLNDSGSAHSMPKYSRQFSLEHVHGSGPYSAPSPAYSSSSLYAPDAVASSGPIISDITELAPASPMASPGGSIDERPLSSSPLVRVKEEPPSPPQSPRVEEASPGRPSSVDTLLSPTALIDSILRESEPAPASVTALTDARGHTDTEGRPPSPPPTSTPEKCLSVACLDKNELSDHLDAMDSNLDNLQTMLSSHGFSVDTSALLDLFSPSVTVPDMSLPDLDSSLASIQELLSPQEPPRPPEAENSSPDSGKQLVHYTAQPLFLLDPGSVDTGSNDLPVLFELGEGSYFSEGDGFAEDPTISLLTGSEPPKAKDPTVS
Method in brief: as §1

[13] = target: T8, SPIC (Homo sapiens, UniProt Q8N5J4 1-248); settings: protein: recombinant; tags: N-terminal GST; dsDNA, one strand shown
T8 sequence: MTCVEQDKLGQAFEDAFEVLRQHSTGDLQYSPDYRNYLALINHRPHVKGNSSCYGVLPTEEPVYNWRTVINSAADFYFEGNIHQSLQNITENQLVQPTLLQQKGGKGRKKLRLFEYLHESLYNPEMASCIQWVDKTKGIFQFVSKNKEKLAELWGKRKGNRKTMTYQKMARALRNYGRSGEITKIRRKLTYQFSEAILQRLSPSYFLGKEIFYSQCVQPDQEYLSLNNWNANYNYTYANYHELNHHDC
Method in brief: as §1

[14] = target: ELF4 (Homo sapiens, UniProt Q99607 1-663); settings: protein: recombinant; tags: N-terminal GST; dsDNA, one strand shown
Chain of ELF4 (Q99607 whole entry): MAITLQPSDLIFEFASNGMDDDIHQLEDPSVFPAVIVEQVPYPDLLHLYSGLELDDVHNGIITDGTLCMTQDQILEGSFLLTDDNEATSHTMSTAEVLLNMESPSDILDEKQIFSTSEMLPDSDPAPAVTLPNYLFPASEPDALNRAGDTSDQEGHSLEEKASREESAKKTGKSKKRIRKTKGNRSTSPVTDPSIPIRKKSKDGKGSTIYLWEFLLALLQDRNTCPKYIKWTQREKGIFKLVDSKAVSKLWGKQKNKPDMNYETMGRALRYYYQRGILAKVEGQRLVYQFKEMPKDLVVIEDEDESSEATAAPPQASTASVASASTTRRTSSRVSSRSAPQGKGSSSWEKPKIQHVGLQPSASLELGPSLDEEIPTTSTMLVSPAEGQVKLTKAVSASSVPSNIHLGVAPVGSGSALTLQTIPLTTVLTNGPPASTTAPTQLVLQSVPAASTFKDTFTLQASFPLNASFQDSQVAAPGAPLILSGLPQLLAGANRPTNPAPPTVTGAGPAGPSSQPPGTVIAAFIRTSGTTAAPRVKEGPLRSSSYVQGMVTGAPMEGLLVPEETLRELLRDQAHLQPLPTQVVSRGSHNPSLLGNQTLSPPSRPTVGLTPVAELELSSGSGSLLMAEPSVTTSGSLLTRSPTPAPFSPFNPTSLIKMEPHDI
Method in brief: as §1

[15] = target: T9, ELK4 (Homo sapiens, UniProt P28324-2 1-405); settings: protein: recombinant; tags: N-terminal GST; dsDNA, one strand shown
T9 sequence: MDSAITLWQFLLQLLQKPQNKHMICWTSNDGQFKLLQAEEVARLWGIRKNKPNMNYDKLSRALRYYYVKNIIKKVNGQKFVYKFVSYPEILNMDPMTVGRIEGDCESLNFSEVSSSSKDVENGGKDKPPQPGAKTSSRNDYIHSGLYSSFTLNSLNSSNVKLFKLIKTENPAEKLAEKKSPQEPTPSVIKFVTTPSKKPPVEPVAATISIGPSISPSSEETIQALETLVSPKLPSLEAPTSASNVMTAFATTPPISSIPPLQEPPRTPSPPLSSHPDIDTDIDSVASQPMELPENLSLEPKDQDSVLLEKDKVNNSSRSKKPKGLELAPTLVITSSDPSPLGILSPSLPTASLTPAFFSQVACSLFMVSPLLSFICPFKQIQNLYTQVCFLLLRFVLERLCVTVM
Method in brief: as §1

[16] = target: T10, ETV2 (Homo sapiens, UniProt O00321 1-342); settings: protein: recombinant; tags: N-terminal GST; dsDNA, one strand shown
T10 sequence: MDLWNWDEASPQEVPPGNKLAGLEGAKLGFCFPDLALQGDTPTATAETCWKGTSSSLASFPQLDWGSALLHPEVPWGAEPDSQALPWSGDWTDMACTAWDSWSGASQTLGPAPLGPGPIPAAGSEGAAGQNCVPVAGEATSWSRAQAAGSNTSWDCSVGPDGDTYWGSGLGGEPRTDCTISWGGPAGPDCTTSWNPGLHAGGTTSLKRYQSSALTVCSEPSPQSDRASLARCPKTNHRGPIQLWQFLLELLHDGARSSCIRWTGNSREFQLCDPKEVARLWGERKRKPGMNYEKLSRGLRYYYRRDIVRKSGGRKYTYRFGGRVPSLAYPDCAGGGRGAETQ
Method in brief: as §1

[17] = target: T11, ELF3 (Homo sapiens, UniProt P78545 1-371); settings: protein: recombinant; tags: N-terminal GST; dsDNA, one strand shown
T11 sequence: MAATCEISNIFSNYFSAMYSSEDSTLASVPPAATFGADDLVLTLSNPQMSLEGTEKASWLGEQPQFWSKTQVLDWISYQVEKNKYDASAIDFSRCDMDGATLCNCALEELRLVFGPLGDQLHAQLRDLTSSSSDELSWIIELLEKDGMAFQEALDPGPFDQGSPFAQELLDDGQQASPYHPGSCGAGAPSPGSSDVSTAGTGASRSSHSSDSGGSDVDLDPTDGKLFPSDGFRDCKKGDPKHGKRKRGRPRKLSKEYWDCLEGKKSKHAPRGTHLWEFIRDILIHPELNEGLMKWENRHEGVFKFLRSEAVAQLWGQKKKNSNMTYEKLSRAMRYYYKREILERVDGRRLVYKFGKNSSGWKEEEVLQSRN
Method in brief: as §1

[18] = target: CRX (Homo sapiens, UniProt O43186 1-299); settings: protein: recombinant; tags: N-terminal GST; dsDNA, one strand shown
Chain of CRX (O43186 whole entry): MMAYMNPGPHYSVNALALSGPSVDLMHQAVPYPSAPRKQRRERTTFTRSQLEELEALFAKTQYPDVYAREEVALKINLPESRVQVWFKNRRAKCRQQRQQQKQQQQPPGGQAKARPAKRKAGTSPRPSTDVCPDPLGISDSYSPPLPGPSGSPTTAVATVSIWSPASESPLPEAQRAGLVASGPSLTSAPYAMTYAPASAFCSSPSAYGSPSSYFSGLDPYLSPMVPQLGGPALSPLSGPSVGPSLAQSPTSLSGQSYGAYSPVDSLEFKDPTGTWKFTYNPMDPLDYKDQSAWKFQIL
Method in brief: as §1

[19] = target: ETV1 (Homo sapiens, UniProt P50549 1-477); settings: protein: recombinant; tags: N-terminal GST; dsDNA, one strand shown
Chain of ETV1 (P50549 whole entry): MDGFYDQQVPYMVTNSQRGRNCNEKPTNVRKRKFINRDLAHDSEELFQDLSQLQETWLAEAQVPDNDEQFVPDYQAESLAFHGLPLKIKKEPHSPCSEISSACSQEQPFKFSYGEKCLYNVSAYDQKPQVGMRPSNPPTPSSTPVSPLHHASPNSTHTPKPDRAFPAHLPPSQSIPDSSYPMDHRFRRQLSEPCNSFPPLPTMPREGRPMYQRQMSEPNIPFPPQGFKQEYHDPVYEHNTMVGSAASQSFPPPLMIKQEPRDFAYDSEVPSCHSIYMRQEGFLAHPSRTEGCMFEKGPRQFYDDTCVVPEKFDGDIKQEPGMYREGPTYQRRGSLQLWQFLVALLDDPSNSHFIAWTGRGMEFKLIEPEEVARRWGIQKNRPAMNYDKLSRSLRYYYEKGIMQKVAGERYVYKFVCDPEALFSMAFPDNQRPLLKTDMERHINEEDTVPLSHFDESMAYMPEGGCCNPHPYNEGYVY
Method in brief: as §1

GTCTCA
binding signal [1]: 1.34 fold enrichment (6-mer frequency, TF over GST control)
binding signal [2]: 1.32 fold enrichment (6-mer frequency, TF over GST control)
binding signal [3]: 1.35 fold enrichment (6-mer frequency, TF over GST control)
binding signal [4]: 1.36 fold enrichment (6-mer frequency, TF over GST control)
binding signal [5]: 1.41 fold enrichment (6-mer frequency, TF over GST control)
binding signal [6]: 1.32 fold enrichment (6-mer frequency, TF over GST control)
binding signal [7]: 1.39 fold enrichment (6-mer frequency, TF over GST control)
binding signal [8]: 1.41 fold enrichment (6-mer frequency, TF over GST control)
binding signal [9]: 1.32 fold enrichment (6-mer frequency, TF over GST control)
binding signal [10]: 1.25 fold enrichment (6-mer frequency, TF over GST control)
binding signal [11]: 1.4 fold enrichment (6-mer frequency, TF over GST control)
binding signal [12]: 1.01 fold enrichment (6-mer frequency, TF over GST control)
binding signal [13]: 1.4 fold enrichment (6-mer frequency, TF over GST control)
binding signal [14]: 1.33 fold enrichment (6-mer frequency, TF over GST control)
binding signal [15]: 1.34 fold enrichment (6-mer frequency, TF over GST control)
binding signal [16]: 1.32 fold enrichment (6-mer frequency, TF over GST control)
binding signal [17]: 1.48 fold enrichment (6-mer frequency, TF over GST control)
binding signal [18]: 1.12 fold enrichment (6-mer frequency, TF over GST control)
binding signal [19]: 1.24 fold enrichment (6-mer frequency, TF over GST control)
